Sfp inh – inhibitors of Bacillus subtilis Sfp phosphopantetheinyl transferase; Q9F4F7; Biochemical Sfp PPTase activity, qHTS; Potency, µM, for the others: largest response in the series, negative = inhibition, most hits filed as inhibitors; 310,000 tested, 3.5% active;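 also: the enzyme is Sfp with the accession as filed and its product quenches rhodamine fluorescence; potency is read from the fitted curve at half-maximal effect; 0% = enzyme reaction without inhibitor and -100% = no enzyme wells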
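Compounds were incubated with enzyme (final 15 nM) for 15 min at room temperature before substrate addition started the reaction. Fluorescence at 525 nm excitation, 598 nm emission was recorded immediately and after 30 minutes.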
VDR inh – inhibitors of human vitamin D receptor. P11473. VDR-SRC2-3 peptide fluorescence polarization, 2 h. Potency, µM, for the others: max response, negative = inhibition, usual class: inhibitors. 400,000 tested, 0.93% active. AID 504847; also: potency is read from the fitted curve at half-maximal effect
Target sequence (P11473 whole entry, looked up): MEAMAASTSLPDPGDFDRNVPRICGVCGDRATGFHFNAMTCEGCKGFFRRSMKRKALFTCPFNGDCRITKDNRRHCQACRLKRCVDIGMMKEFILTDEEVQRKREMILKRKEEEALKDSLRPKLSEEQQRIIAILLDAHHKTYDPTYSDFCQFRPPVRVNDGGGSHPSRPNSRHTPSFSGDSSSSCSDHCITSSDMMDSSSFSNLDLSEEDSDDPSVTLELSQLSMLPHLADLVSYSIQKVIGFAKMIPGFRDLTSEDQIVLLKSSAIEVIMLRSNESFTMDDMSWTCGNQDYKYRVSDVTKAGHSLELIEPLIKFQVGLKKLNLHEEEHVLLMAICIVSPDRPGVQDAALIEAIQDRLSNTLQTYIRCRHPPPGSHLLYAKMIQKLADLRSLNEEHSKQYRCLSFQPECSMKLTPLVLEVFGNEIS
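Reagent solutions, kept cold and dark, are dispensed first; compounds are then pinned in at 23 nl, plates briefly spun, and incubated 2 h at ambient temperature. Inhibition of VDR–SRC2-3 peptide binding is read by fluorescence polarization.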
Mm-Cpn inhibitor – inhibitors of Methanococcus maripaludis chaperonin TRiC (MmCpn); purified Mm-Cpn ATPase, ADP Transcreener TR-FRET; Potency, µM (top dose mostly 76.9 µM), without a hit: at the highest dose activity, negative = inhibition, actives largely listed as inhibitors; 330,000 tested, 0.031% active; also: potency is read from the fitted curve at half-maximal effect; nearly all actives have a fitted effect of over 80% in size
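TR-FRET (320 nm excitation; 590 and 665 nm emission) reports ADP made from 10 uM ATP by 25 nM enzyme; compounds were preincubated 10 min, reaction run 30 min, both at 37°C.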
G9a inh – G9a (human) methyltransferase inhibition | Q96KQ7 | Potency, µM (series often up to 102 µM), for inactives: top-dose activity, negative = inhibition, usual class: inhibitors | 350,000 tested, 8.8% active | G9a H3K9 monomethylation, AlphaScreen, 2 h; also: potency is read from the fitted curve at half-maximal effect; nearly all actives have a fitted effect of over 75% in size
Target sequence (Q96KQ7 913-1193 limits assumed): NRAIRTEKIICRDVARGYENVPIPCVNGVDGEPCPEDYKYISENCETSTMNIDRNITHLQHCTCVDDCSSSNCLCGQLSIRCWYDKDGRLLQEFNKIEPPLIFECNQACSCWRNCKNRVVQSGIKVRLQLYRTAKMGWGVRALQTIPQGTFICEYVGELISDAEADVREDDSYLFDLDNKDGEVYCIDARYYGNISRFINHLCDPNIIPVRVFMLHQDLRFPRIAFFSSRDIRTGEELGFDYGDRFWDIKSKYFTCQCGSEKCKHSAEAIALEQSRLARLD
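Signal arises when biotinylated H3K9 peptide, once monomethylated, bridges streptavidin donor and antibody-captured acceptor beads. Enzyme at 20 nM was preincubated 15 min with test compounds; peptide 500 nM and SAM 20 uM then reacted for 2 h.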
CCT chaperon mod – cytosolic chaperonin activity modulation. purified chaperonin ATPase assay, HTRF ADP detection, 30 min. activity change, % (test concentration not listed), hits read low. 360,000 tested, 0.3% active. AID 651819; in the data active = activity change below about -30%
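Nucleotide hydrolysis assay: TRiC at 20–40 nM final (set by batch activity) with 10 uM ATP, 30 min at 37 °C, in presence of 76 uM compound. Detection by competitive ADP HTRF, 30 min ambient.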
PLK1 PBD inh – inhibitors of human PLK1 polo-box domain binding. P53350. Plk1 PBD binding of FITC phosphopeptide, fluorescence polarization. Potency, µM, for inactives: max response, negative = inhibition, hits mostly inhibitors. 360,000 tested, 2.8% active; also: potency is read from the fitted curve at half-maximal effect; series mostly up to about 57 µM; nearly all actives have a fitted effect of over 65% in size
* marks the source's active call; other numbers are inactive results; ? = inconclusive; . = no result shown; [ ] = remark or other dose. This is a sample that favours compounds with a hit; in the whole collection about 10% have one here. Unless noted, calls follow the shape of the dose curve; as a rule, active = well fitted curve in the direction sought with a large enough effect; inconclusive = small, poorly fitted or top-dose-only effect, or another doubt; inactive = no such curve, though single readings can be large; an effect the other way counts as inactive or inconclusive. Unless noted, % is scaled to controls: 0 for no effect and ±100 for the full control effect.

SMILES | Sfp inh | VDR inh | Mm-Cpn inhibitor | G9a inh | CCT chaperon mod | PLK1 PBD inh
Cc1cc(C)n(CC(O)Cn2c(C)c(C)c3ccccc32)n1 (stereo not drawn) | -26% | 13% | -1% | 13µM* | -2 | -1%
Cc1ccc(S(=O)(=O)N2CCCC2)cc1C(=O)NCCN1CCOCC1 | 9% | -11% | -2% | 79µM* | 0 | 1%
CCC1Cc2[nH]c(=S)[nH]c(=O)c2C(c2ccc(F)cc2)O1 (stereo not drawn) | . | . | . | . | 2 | -3%
COc1cc(/C=C2\C(=O)NN(c3ccccc3)C2=O)ccc1OCC(N)=O | 19% | . | -3% | 50µM* | . | .
Cc1oc(/C=N/NC(=O)CN(c2ccccc2Br)S(C)(=O)=O)cc1Br | -8% | -13% | 0% | 71µM* | -3 | -3%
Oc1cccc(/C=N/n2c(C3CCCCC3)n[nH]c2=S)c1 | -7% | -2% | 0% | 2µM* | 1 | ?
COc1ccc2c(C)cc(SCC(=O)Nc3ncc(Cl)cc3Cl)nc2c1 | -9% | -9% | -8% | 25µM* | -4 | -21%
Cc1cc(-c2csc(N)n2)c(C)n1-c1ccc(Cl)c(Cl)c1 | -1% | 4% | 2% | 20µM* | -3 | 0%
O=C(Nc1ccc(N2CCCC2)c(Cl)c1)c1ccc([N+](=O)[O-])o1 | -5% | 4% | -6% | 25µM* | 3 | -3%
O=C(CSc1ccc2nnc(-c3ccc(Cl)cc3)n2n1)N1CCCC1 | 19% | -5% | 1% | 35µM* | -1 | -13%
NS(=O)(=O)c1cccc(NC(=O)COC(=O)CC2CC3CCC2C3)c1 (stereo not drawn) | 18% | 2% | -5% | -10% | 0 | 3%
Cc1ccc(CSc2nnc3[nH]c(=O)cc(-c4ccccc4)n23)cc1 | . | 12% | . | ? | . | .
CC(=O)Nc1cccc(-c2csc(Nc3ccccn3)n2)c1 | 89µM* | 11% | -2% | 16%[0.0925 µM] | 1 | -1%
CC(C)c1ccc(NC(=O)C2CCCN(S(=O)(=O)c3ccc4[nH]c(=O)oc4c3)C2)cc1 (stereo not drawn) | . | -7% | . | 5%[59 µM] | . | .
Cc1cccc(NC(=O)/C(C#N)=C/c2cccc([N+](=O)[O-])c2)n1 | 3% | ? | 1% | 25%[0.501 µM] | -1 | 27µM*
CC(C)n1c(=O)c2oc3ccccc3c2n(CC(=O)Nc2ccccc2Cl)c1=O | . | 6% | . | 3%[59 µM] | . | .
Cc1ccc(Cc2cnc(NC(=O)c3ccc4c(c3)CC(c3ccccc3)OC4=O)s2)cc1 (stereo not drawn) | . | 10% | . | 36%[59 µM] | . | .
Cc1ccc(CNC(=O)c2ccc(Cn3c(=O)c4ccccc4n(CC(=O)Nc4ccc(C)cc4C)c3=O)cc2)cc1 | . | -12% | . | -1%[59 µM] | . | .
CCn1c(CN2CCC(C)CC2)nc2cc(NC(=O)c3cccc([N+](=O)[O-])c3)ccc21 | . | -2% | . | 3%[59 µM] | . | .
O=C(c1c2c(nc3ccccc13)C(=O)N(C1CCCCC1)C2)N1CCN(c2ccc(F)cc2)CC1 | . | 20% | . | -4%[59 µM] | . | .
COc1ccc(NC(=O)Nc2nnc(Cc3ccc(OC)c(OC)c3)s2)cc1 | -3% | 9% | 0% | . | -2 | -2%
O=C(CSc1nnnn1Cc1ccccc1)NC1CCCCC1 | 20% | -19% | -6% | 50µM* | -1 | -12%
C/C=C\C=C/C(=O)Nc1cccc(C2=NOC3(C2)C[C@@H](C(N)=O)N(C(=O)[C@H]2CCC(=O)N2)C3)c1 (stereo partly drawn) | 35µM* | -20% | -1% | 3%[12.7 µM] | 1 | -22%
COCCOC(=O)C(C#N)c1nc2ccccc2nc1N1CCN(Cc2ccccc2)CC1 (stereo not drawn) | -7% | -22% | 0% | ? | 1 | -11%
COCCN(C(=O)CSCc1ccccc1)c1c(N)n(Cc2ccccc2)c(=O)[nH]c1=O | 9% | 3% | 1% | ? | -2 | -11%
SMILES | Sfp inh | VDR inh | Mm-Cpn inhibitor | G9a inh | CCT chaperon mod | PLK1 PBD inh
COc1ccc(C2NC(=O)C(C#N)=C(S)N2c2cccc(C)c2)cc1OC (stereo not drawn) | 32µM* | ? | -4% | 40µM* | -5 | ?
CCCC(C)C(=O)Nc1cc(S(=O)(=O)N2CCCCC2)ccc1N1CCOCC1 (stereo not drawn) | . | 7% | -5% | 4%[59 µM] | 1 | -17%
CCCNC(=O)c1ccc(N2CCC3(CC2)CC(c2ccccc2)=NO3)c(NC(=O)c2ccccc2)c1 | 56µM* | 3% | -7% | . | 2 | 0%
Cc1cc(NC(=O)CSc2nnc(Nc3ccccc3C)s2)no1 | 6% | -15% | 0% | ? | -1 | 21µM*
CC(=O)Nc1ccccc1OCc1cc(=O)n2c(C)csc2n1 | . | 5% | . | 3%[59 µM] | . | .
O=S(=O)(c1ccc(Cl)cc1)c1nc(-c2ccccc2Br)oc1N1CCOCC1 | . | -5% | . | -43%[59 µM] | . | .
CC1=NN(c2ccc(C)cc2)C(=O)/C1=C\C=C\c1ccccc1 | ? | 79µM* | 2% | 4.5µM* | -3 | -28%
CNS(=O)(=O)c1ccc(NC(=S)Nc2ccc3c(c2)OCO3)cc1 | 45µM* | -18% | 2% | . | 2 | 19µM*
Cn1c(N)c(C#N)c2c(c1=S)CSC(C)(C)C2 | 79µM* | -15% | 1% | 25µM* | -2 | -27%
CCC(C(=O)Nc1ccc(F)cc1F)n1nc(-c2ccccc2)c2c(c1=O)CCCC2 (stereo not drawn) | . | -9% | . | -4%[59 µM] | . | .
CCOc1c(Br)cc(CNc2ccc3c(c2)OCCO3)cc1OC | -6% | 6% | 1% | 3.2µM* | -2 | -8%
CC1/C(=N/O)CC(c2ccco2)NC1c1ccco1 (stereo not drawn) | -6% | 7% | 1% | 11%[59 µM] | 3 | -2%
O=C(Cc1c[nH]c2ccccc12)Nc1nc2ccccc2[nH]1 | 5% | -1% | 0% | 79µM* | 1 | -2%
CC(C)N1CCN(c2ccc(C(=O)c3c(-c4ccc(O)cc4)sc4cc(O)ccc34)cc2)CC1 | -20% | 5% | . | . | . | .
Cc1ccc(NC(=O)CSCc2c(C)noc2C)cc1C | 0% | 0% | 1% | 12%[59 µM] | -44* | -16%
COc1cccc(C2=NC(C)(C)NC(c3ccccc3O)C2)c1 (stereo not drawn) | -5% | ? | -2% | -11%[2.33 µM] | -1 | -26%
COc1ccc2cc(CNc3ccc(C)cc3)c(=O)n(CC(=O)Nc3ccc(OC)c(Cl)c3)c2c1 | . | 0% | . | -29%[59 µM] | . | .
COc1cccc([C@@H]2Oc3ccc(OC)cc3C(=O)[C@H]2OC(=O)N[C@H]2CCCc3ccccc32)c1 | -29% | 4% | . | . | . | .

Bioassay records deposited in PubChem BioAssay by National Center for Advancing Translational Sciences (NCATS).
